HADH2 inh – qHTS Assay for Inhibitors of HADH2 (Hydroxyacyl-Coenzyme A Dehydrogenase, Type II). Potency, µM (titrated, usually from 57.1 µM), for inactives: top-dose activity change, negative = inhibition, usual class: inhibitors. 3.4% of 73,000 active. recombinant HADH2, NADH fluorescence, beta-hydroxybutyryl-CoA; also: potency is read from the fitted curve at half-maximal effect; % is scaled to controls: 0 for no effect and ±100 for the full control effect; nearly all actives have a fitted effect of over 60% in size
Target sequence (Q99714 whole entry, looked up, one chain of several): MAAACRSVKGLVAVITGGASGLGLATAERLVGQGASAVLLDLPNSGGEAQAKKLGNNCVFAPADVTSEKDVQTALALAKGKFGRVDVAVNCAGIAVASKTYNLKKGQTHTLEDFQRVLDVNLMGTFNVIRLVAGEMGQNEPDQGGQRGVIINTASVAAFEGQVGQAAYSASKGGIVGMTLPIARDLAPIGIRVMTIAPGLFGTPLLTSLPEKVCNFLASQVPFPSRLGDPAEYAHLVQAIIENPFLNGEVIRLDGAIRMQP
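His-tagged recombinant enzyme from E. coli, 20 nM, preincubated 15 min RT with compound; reaction started with 1 mM NAD+ and 90 uM beta-hydroxybutyryl-CoA in 100 mM Tris-HCl pH 9.0. NADH fluorescence (ex 360/em 450) read over 4 min; last-minus-first difference.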
A350 fluor – qHTS Assay for Spectroscopic Profiling in A350 Spectral Region | max dye-equivalent concentration, M | 11% of 59,000 active | Compound autofluorescence, 340/450 nm, Alexa 350 dye-equivalents; hits give high values | AID 590, 2007; in the data active = max dye-equivalent concentration above about 10 nM; inconclusive = mostly about 1.1 nM to 9.6 nM
HSD17B inh – qHTS Assay for Inhibitors of HSD17B4, hydroxysteroid (17-beta) dehydrogenase 4. 3-hydroxyacyl-CoA dehydrogenase type-2 (Homo sapiens), Q99714. recombinant HSD17B10, NADH fluorescence kinetic. Potency, µM (titrated, usually from 57.1 µM), inactives show at the highest dose activity change, negative = inhibition, most hits filed as inhibitors. 7.6% of 75,000 active. AID 893, 2007;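 also: the protocol describes HADH2 (HSD17B10) and not the HSD17B4 of the title; potency is read from the fitted curve at half-maximal effect; % is scaled to controls: 0 for no effect and ±100 for the full control effect; nearly all actives have a fitted effect of over 70% in size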
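His-tagged E. coli-expressed HADH2 at 20 nM in 100 mM Tris-HCl pH 9.0 with 0.01 % Tween-20, preincubated 15 min with compound at room temperature. Reaction with 1 mM NAD+ and 90 uM beta-hydroxybutyryl coenzyme A; NADH fluorescence (360/450 nm) read kinetically over 4 min, last minus first point.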
AID923 – qHTS Assay for Allosteric/Competitive Inhibitors of Caspase-1: Spectroscopic Profiling in AFC Spectral Region; compound fluorescence, AFC spectral region (405/520 nm); Potency, µM (titrated, usually from 57.5 µM), for inactives: at the top dose fluorescence increase, actives largely listed as activators; 1.1% of 75,000 active; also: potency is read from the fitted curve at half-maximal effect; 0% is about no effect
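Baseline compound fluorescence (AFC region, 405 nm ex/520 nm em) taken from the intercept of kinetic reads with 50 nM caspase-1 and 5 uM Ac-WEHD-AFC; normalized to an on-plate AFC standard curve; compounds titrated up to 57 uM.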
CRE Fsk mod – Cell signaling CRE-BLA (Fsk stim). CHO CRE-bla reporter (cAMP response element driving beta-lactamase), forskolin EC10, beta-lactamase ratio. Potency, µM (doses to about 38.2 µM), for the others: top-dose activity change, negative = inhibition, actives largely listed as activators. 2.5% of 71,000 active; active = well fitted activation curve with a large enough effect in the signal ratio, with a control signal flat, not every such curve was filed as active; inconclusive = small, poorly fitted or top-dose-only effect, or effect the other way, or a change in a side signal; the % refers to the signal ratio; also: potency is read from the fitted curve at half-maximal effect; % of control where 0% means no effect
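qHTS titration format; CRE-bla CHO reporter; stimulus EC10 NKH 477, a water-soluble forskolin. Read: CCF4 460/530 nm ratio. Potency expressed as AC50 for activators or inhibitors.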
4-MU autofl – qHTS Assay for Spectroscopic Profiling in 4-MU Spectral Region | compound autofluorescence, 340/450 nm, 4-MU equivalents; hits give high values | 11% of 59,000 active | max dye-equivalent concentration, M | AID 589, 2007; in the data active = max dye-equivalent concentration above about 10 nM; inconclusive = mostly about 1.1 nM to 9.6 nM
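Compounds in 100 mM Tris, pH 8.0, incubated 15 min at room temperature, then fluorescence read at 340 nm excitation/450 nm emission. Signal converted to 4-MU dye-equivalent concentration using an on-plate six-point 4-MU standard curve.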
An asterisk follows results filed as active; [ ] = remark or other dose. Most compounds without a hit are left out; they make up all but 14% or so of the library. Unless noted, calls follow the shape of the dose curve; as a rule, active = well fitted curve in the direction sought with a large enough effect; inconclusive = small, poorly fitted or top-dose-only effect, or another doubt; inactive = no such curve, though single readings can be large; an effect the other way counts as inactive or inconclusive.

What do the screens show for `COCC(=O)N1CCC2(CC1)CN(c1cccc(-c3ccccc3)c1)C2`?
HADH2 inh: -9%; A350 fluor: inactive; HSD17B inh: 32µM*; AID923: 1%; CRE Fsk mod: 9%; 4-MU autofl: inactive

How did Cc1[nH]nc(N=Cc2c(O)n(C)c(=O)n(C)c2=O)c1-c1ccccc1 do in these assays?
HADH2 inh: 418%; A350 fluor: 2.8e-06M*; HSD17B inh: 2%; AID923: -1%; CRE Fsk mod: inconclusive; 4-MU autofl: 2.3e-06M*

What do the screens show for `O=c1nc2n(c3ccccc13)Cc1ccccc1-2`?
HADH2 inh: 10%; A350 fluor: inactive; HSD17B inh: 32µM*; AID923: 2%; CRE Fsk mod: inconclusive; 4-MU autofl: inactive

Results for N#Cc1cccc(-c2nccc(NCc3cccnc3)n2)c1 ?
HADH2 inh: 12%; A350 fluor: inactive; HSD17B inh: inconclusive; AID923: 0%; CRE Fsk mod: inconclusive; 4-MU autofl: inactive

How did COc1ccc(C(=O)NCCn2cc(SCC(=O)Nc3nnc(C)s3)c3ccccc32)cc1 do in these assays?
HADH2 inh: 5%; A350 fluor: inconclusive; HSD17B inh: -4%; AID923: 2%; CRE Fsk mod: -10%; 4-MU autofl: inconclusive

Results for CCOC(=O)C(C#N)c1ccccn1 (stereo unspecified) ?
HADH2 inh: -7%; A350 fluor: inactive; HSD17B inh: -8%; AID923: 0%; CRE Fsk mod: 12%; 4-MU autofl: inactive

What do the screens show for `CC1CCN(CCc2nc3cc(NS(=O)(=O)c4ccc(F)cc4)ccc3n2C)CC1`?
HADH2 inh: -87%; A350 fluor: 1.9e-07M*; HSD17B inh: 25µM*; AID923: 2%; CRE Fsk mod: 9%; 4-MU autofl: 1.8e-07M*

How did COc1ccc(C)cc1NS(=O)(=O)c1cccc2cccnc12 do in these assays?
HADH2 inh: -2%; HSD17B inh: 4%; AID923: -1%; CRE Fsk mod: 10%

Results for O=C(NC(NCCCN1CCOCC1)(C(F)(F)F)C(F)(F)F)C1CCCCC1 ?
HADH2 inh: 3%; A350 fluor: 1e-08M*; HSD17B inh: -5%; AID923: 1%; CRE Fsk mod: 1%; 4-MU autofl: inconclusive

What do the screens show for `O=C(O)c1ccc(C(=O)O)cc1`?
HADH2 inh: 4%; HSD17B inh: 0%; AID923: 1%; CRE Fsk mod: -5%

How did Cc1cc2oc3c(c(=O)c2cc1C)C(c1cccc(Br)c1)N(Cc1ccco1)C3=O (stereo unspecified) do in these assays?
HADH2 inh: 7%; A350 fluor: inactive; HSD17B inh: -5%; AID923: 1%; CRE Fsk mod: -4%; 4-MU autofl: inactive

What do the screens show for `O=C(Nc1ccccc1)N(CCCN1CCOCC1)Cc1cc2cc3c(cc2[nH]c1=O)OCCO3`?
HADH2 inh: inconclusive; A350 fluor: 3.7e-07M*; HSD17B inh: 25µM*; AID923: 1%; CRE Fsk mod: inconclusive; 4-MU autofl: 2.6e-07M*

What do the screens show for `CN(C)CCCc1c2ccccc2nc2ccc(Cl)cc12`?
HADH2 inh: -6%[11.4 µM]; A350 fluor: 7.2e-07M*; HSD17B inh: -1%[11.4 µM]; AID923: 1%[11.5 µM]; CRE Fsk mod: inconclusive; 4-MU autofl: 6.7e-07M*

What do the screens show for `Cc1nc2ccccc2n1CC(O)Cn1c(C(F)(F)F)nc2ccccc21` (stereo unspecified)?
HADH2 inh: 6%; A350 fluor: inactive; HSD17B inh: 5%; AID923: 1%; CRE Fsk mod: -3%; 4-MU autofl: inactive

Results for COc1ccc(OC)c(-c2cc(C(=O)Nc3c(C)nn(Cc4ccccc4)c3C)no2)c1 ?
HADH2 inh: inconclusive; A350 fluor: inconclusive; HSD17B inh: inconclusive; AID923: -1%; CRE Fsk mod: 5µM*; 4-MU autofl: inconclusive

Results for O=C(Nc1ccc(Cl)cc1)N1CCN(c2ccc3nnc(-c4ccc(F)cc4)n3n2)CC1 ?
HADH2 inh: -28%; HSD17B inh: -30%; AID923: -2%

How did CCOC(=O)c1[nH]c2ccc(OCC)cc2c1NC(=O)CN1CCN(c2ccccc2)CC1 do in these assays?
HADH2 inh: inconclusive; A350 fluor: 1.4e-07M*; HSD17B inh: 25µM*; AID923: -2%; CRE Fsk mod: 17%; 4-MU autofl: 8.3e-08M*

What do the screens show for `CCCCn1c(C(C)NC(=O)COC)nc2ccccc21` (stereo unspecified)?
HADH2 inh: 4%; A350 fluor: inactive; HSD17B inh: -1%; AID923: 0%; CRE Fsk mod: -6%; 4-MU autofl: inactive

Results for CCCn1c(SCC(=O)Nc2ccc3c(c2)OCO3)nc2c1c(=O)n(C)c(=O)n2C ?
HADH2 inh: 3%; A350 fluor: inactive; HSD17B inh: 7%; AID923: 0%; CRE Fsk mod: 2.5µM*; 4-MU autofl: inactive

How did O=c1[nH]cnc2cc(-c3ccccc3)sc12 do in these assays?
A350 fluor: inactive; 4-MU autofl: inactive

What do the screens show for `COc1ccc(-c2cc(C(F)(F)F)n3nc(C(=O)O)nc3n2)cc1`?
HADH2 inh: -15%; A350 fluor: 2.2e-07M*; HSD17B inh: inconclusive; AID923: 15%; CRE Fsk mod: 3%; 4-MU autofl: 1.8e-07M*

How did O=C(c1cccs1)N(CCO)Cc1cc2cc3c(cc2[nH]c1=O)OCCO3 do in these assays?
HADH2 inh: -25%; A350 fluor: 1.5e-07M*; HSD17B inh: inconclusive; AID923: 1%; CRE Fsk mod: 12%; 4-MU autofl: 1.7e-07M*

How did Cc1c(NC(=O)CC2CC(C)OC2=O)c(=O)n(-c2ccccc2)n1C (stereo unspecified) do in these assays?
HADH2 inh: inactive; A350 fluor: 1e-05M*; HSD17B inh: 5%; AID923: -1%; CRE Fsk mod: inconclusive; 4-MU autofl: 7.4e-06M*

What do the screens show for `Cc1nn(CC(O)Cn2c3c(c4ccccc42)CCN(C)C3=O)c(C)c1Br` (stereo unspecified)?
HADH2 inh: inconclusive; A350 fluor: 3.2e-08M*; HSD17B inh: 32µM*; AID923: 0%; CRE Fsk mod: inconclusive; 4-MU autofl: 3.7e-08M*
